Reference: PubChem BioAssay (NCATS)
Inconclusive results are not listed. Calls of active or inactive are those of the source. Unless noted, calls follow the shape of the dose curve; as a rule, active = well fitted curve in the direction sought with a large enough effect; inconclusive = small, poorly fitted or top-dose-only effect, or another doubt; inactive = no such curve, though single readings can be large; an effect the other way counts as inactive or inconclusive.

How the values were obtained:
[1] = biological target: Arylsulfatase A (Homo sapiens) (UniProt P15289); experiment: qHTS screen for enhancers of Arylsulfatase A (ASA1): LOPAC Validation Assay (AID 720538); conditions: ASA enzyme activity, LOPAC qHTS enhancer assay; series mostly up to 57.5 µM
How it was run: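 Read-out: fluorescence at Ex=525/Em=598 nm after 1N NaOH final stop. Patient fibroblasts carrying ASA-I179S had 48h compound exposure, then 14h room-temperature pNCS hydrolysis (0.5mM final) in lysis buffer. Signal increase = enhanced activity.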

[2] = qHTS for compounds that reverse cellular toxicity of Amyloid beta (A-beta) peptide in yeast: LOPAC Validation Assay (AID 720559); conditions: yeast expressing A-beta; series mostly up to 46.1 µM
How it was run: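 OD600 growth readout after 48 hr at 30 C; A-beta-toxic yeast plus pinned compounds in medium. Normalization: DMSO = negative, equimolar FeCl3 + clioquinol = positive.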

[3] = qHTS for Activators of Parkin Expression: LOPAC Validation Assay (NLuc Reporter) (AID 720572); conditions: Parkin promoter NanoLuc reporter cells, luminescence, percent of positive control, DMSO as zero; series mostly up to 46.1 µM
How it was run: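 Cells harboring the Parkin-promoter coincidence reporter were treated for 24 h at seven concentrations. NLuc output was measured sequentially after the FLuc channel and scaled between DMSO and positive control values.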

[4] = qHTS for Activators of Parkin Expression: LOPAC Validation Assay (FLuc Reporter) (AID 720573); conditions: Cell line, PRKN promoter firefly luciferase reporter, vehicle wells = 0, positive control = 100%; series mostly up to 46.1 µM
How it was run: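 FLuc luminescence read-out from a neuronal line expressing a Parkin-promoter-driven coincidence reporter. Cells treated 24 h at 37 C, 5% CO2 with compounds at 7 concentrations; signal increase normalized to DMSO and positive control.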

[5] = qHTS assay for small molecule agonists of the antioxidant response element (ARE) signaling pathway measured by Nrf2-dependant transcriptional activity (AID 720636; active = well fitted curve in the direction sought with a large enough effect in the repeat runs; an effect the other way counts as inactive or inconclusive); conditions: ARE-luc HepG2, Nrf2 luciferase reporter, 16 h; series mostly up to 92.4 µM
How it was run: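 ARE-luc HepG2 cells carrying an Nrf2-responsive luciferase reporter, in medium with 1% dialyzed FBS, exposed to compound for 16 hr at 37 C, 5% CO2. Luminescence read 30 min after ONE-Glo addition.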

Measured: Potency

Arylsulfatase A (Homo sapiens), sequence (P15289 whole entry, looked up): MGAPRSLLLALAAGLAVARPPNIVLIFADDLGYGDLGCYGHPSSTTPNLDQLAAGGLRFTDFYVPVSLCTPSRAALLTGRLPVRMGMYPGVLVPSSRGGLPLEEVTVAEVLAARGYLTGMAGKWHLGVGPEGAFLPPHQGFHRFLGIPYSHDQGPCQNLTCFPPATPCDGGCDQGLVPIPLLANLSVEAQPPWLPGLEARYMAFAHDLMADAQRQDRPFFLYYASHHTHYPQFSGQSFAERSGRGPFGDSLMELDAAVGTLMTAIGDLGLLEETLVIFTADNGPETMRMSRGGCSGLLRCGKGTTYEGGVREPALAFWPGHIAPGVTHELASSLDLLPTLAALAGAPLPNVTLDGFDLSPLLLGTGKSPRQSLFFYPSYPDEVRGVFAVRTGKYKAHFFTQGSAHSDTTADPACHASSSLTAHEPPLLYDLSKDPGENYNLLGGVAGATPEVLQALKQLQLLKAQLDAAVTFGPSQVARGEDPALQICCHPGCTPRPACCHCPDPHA

CC(=O)NCCc1c[nH]c2ccccc12
inactive: [1] | [2] | [3] | [4]

O=C(O)Cc1cnc[nH]1
inactive: [2] | [3] | [4]

NCc1cc(=O)[nH]o1
inactive: [2] | [3] | [4]

c1ccc(CCCN2CCN(CCOC(c3ccccc3)c3ccccc3)CC2)cc1
inactive: [1] | [2] | [3] | [4]

CN[C@@H]1C[C@@H](c2ccc(Cl)c(Cl)c2)c2ccccc21
inactive: [2] | [3] | [4]

CO/C=C(/C(=O)OC)c1ccccc1Oc1cc(Oc2ccccc2C#N)ncn1
inactive: [5]

NC(CP(=O)(O)O)C(=O)O (configuration not stated)
inactive: [1] | [2] | [3] | [4]
